The text below walks through data of ChEMBL document CHEMBL4513216, “Probing the Open Global Health Chemical Diversity Library for Multistage-Active Starting Points for Next-Generation Antimalarials” (ACS Infect Dis, 2020).

About 8,600 (12%) of roughly 69,000 compounds showed an effect of 50% or more. Only a selection was taken, and strong results are over-represented in it overall.

For this experiment, the system named is Plasmodium berghei. Put plainly: Screen against P. berghei liver stage (PbLuc), transformed with Luciferase, at 10uM. The experiment is classed as functional, HepG2. The following applies: tested at 10 uM.
As for `CCN(CC(C)C#N)C(=O)CNc1ccc(F)c(C)c1` (stereo not given), the INHIBITION turned out to be -48.4%.

As to `Cc1nc(-c2ccc(Cl)s2)sc1C(=O)NCCCC(N)=O`, the INHIBITION was found to be -102.2%. For `Cc1nc(CN2CCO[C@H]3[C@@H](OCc4ccccn4)CC[C@@H]32)cs1`, the INHIBITION is 40.4%. With `COc1cc(N2CCC3(CCCN3Cc3ccn(C)n3)CC2)ncn1` the figure was 21.7%; with `Cc1csc(N2CCCN(C(=O)Cc3cccs3)CC2)n1`, 14.4%. With `O=C(NC1CC1)C1[C@H]2CN(Cc3ccc(-c4cc[nH]n4)s3)C[C@@H]12` (stereo not given in full) the figure was 33.3%; with `Cc1nc(NC(=O)c2c(-n3cnnn3)sc3c2CCC3)sc1C`, 93.7%; with `Cc1ccc2cnn(CCC(=O)Nc3nc(C)c(C)s3)c2c1`, 30.8%.

Turning to `CCC1(C(=O)O)CCCN(C(=O)c2ccc(N3CCN(C)CC3)cc2)C1` (stereo not given), the INHIBITION is recorded as 33.7%.

`CCN1C(=O)CC[C@@H]2[C@H]1CCN2S(=O)(=O)Cc1ccc(C)cc1`: the INHIBITION came out at 45.2%. With `CN(CCNC(=O)Nc1nccs1)Cc1ccc(F)cc1`, the INHIBITION is listed as 2.7%. Under `CC(C)NC(=O)N1CCc2nc(C(=O)NCc3ccccc3)sc2CC1` stands 34.1%.

In the case of `COCC(C)N(C)C(=O)NC1CCN(S(C)(=O)=O)CC1` (stereo not given), the INHIBITION amounted to 36.2%. As to `Cc1nn(C)c2nc(NC(C)c3nnn[nH]3)sc12` (stereo not given), the INHIBITION worked out at 1.24%. With `CC(NC(=O)NCc1ccccc1)(C(=O)O)c1ccco1` (stereo not given) the figure was 58%; with `O=C(c1ncn2c(C3CCN(CC4CC4)CC3)ccnc12)N1CCCC1`, 12.7%; with `Cc1cncc(Oc2ccc(CN)cc2)n1`, 60.5%. With `CC(=O)N1CCc2c(nc(N(C)C)nc2NC(C)Cc2cccs2)C1` (stereo not given) the figure was 78.6%. As for `O=C(c1ccccc1F)N1CCN(c2ccc(-n3cccc3)nn2)CC1`, the INHIBITION was 55.9%.

As for `CCC(Nc1nccc(C2CCCC2)n1)c1ccccn1` (stereo not given), the INHIBITION is reported as 22.5%. Under `C[C@@H]1CN(Cc2cc(C(F)(F)F)ccc2F)CC[C@@]1(O)C1CC1` stands -45%. Take `CCN(CC1COc2ccccc2O1)C(=O)C1=NN(C)C(=O)CC1` (stereo not given): the INHIBITION is 50.8%. Under `CC(C)(C)NC(=O)C1CSCN1S(=O)(=O)c1ccccc1F` (stereo not given) stands 32.7%.

Regarding `CCC1=N[C@@]2(CC[C@@H]3CN(Cc4ccc(F)cc4)C[C@@H]32)C(=O)N1C`, the INHIBITION was determined as 62%. Under `Cc1c(-c2cccs2)nn2c(=O)c3c([nH]c12)CN(C(=O)C1CC1)C3` stands 43.7%; under `Cc1nc(CCN(C)C(=O)CN2C(=O)OC[C@@H]2c2ccccc2)no1`, 44.3%. With `O=C(CCCn1cccn1)N1C[C@@H](O)[C@H](Oc2cccc(F)c2)C1` the figure was 32.8%. With `Cc1ccc(NC2CCN(C(=O)c3cccc4c3ccn4C)CC2)nn1` the figure was 31.2%; with `OC[C@H]1CCCN1c1nccc(-c2c[nH]nc2C2CCCCC2)n1`, 54.5%; with `CN(CC(=O)NCCCOc1ccc(F)cc1)c1ccc(C#N)cn1`, 3.84%. Turning to `O=C(c1ncc(F)cc1F)N1CCC(c2ncc[nH]2)CC1`, the INHIBITION came out at 29.4%. Under `c1ccc(N2CCC3(COCCN(Cc4cccs4)C3)C2)nc1` (stereo not given) stands -7.28%; under `CC(=O)Nc1nc(CNc2ccccc2CCC(F)(F)F)cs1`, 42.6%; under `CC(Cn1cc(Cl)cn1)C(=O)Nc1ccc(CN2CCCCCC2)cc1` (stereo not given), 10.9%. With `CCn1cc(CN2CCCN(C(=O)c3sccc3C#N)CC2)cn1` the figure was 24%; with `O=C1CC(C2CCCCC2)c2c(n(C3CCCC3)[nH]c2=O)N1` (stereo not given), 43.4%. With `c1cc(-c2noc(CN3CCn4c(nnc4C4CC4)C3)n2)cs1` the figure was -14.65%; with `Cc1cc(C)n(CC2CCCCN2C(=O)c2ccsc2)n1` (stereo not given), -3.2%; with `Cc1[nH]nc(CCC(=O)NCC2CCCN(C3CCCC3)C2)c1C` (stereo not given), 41.6%. On to `CNS(=O)(=O)c1ccc(CNC(=O)N2CCOC(C)C2)cc1` (stereo not given), for which the INHIBITION was 50%.

For the molecule `Cc1nnc(CN(C)C2CCN(c3cccc(-c4cscn4)c3)CC2)o1`, the INHIBITION is 23.5%. `CC[C@H]1COCCN1C(=O)CCCn1nnc(-c2ccc(F)cc2)n1`: the INHIBITION turned out to be 35%.

In the case of `O=c1c2c[nH]c(N3CCC(O)CC3)nc-2cn1Cc1cccc(F)c1`, the INHIBITION is given as 11.8%.

Consider `CC(NC(=O)CCn1cccn1)c1cccs1` (stereo not given), for which the INHIBITION was 61.5%. With `CC(NC(=O)CCn1cccn1)c1ccc(-n2ccnn2)cc1` (stereo not given) the figure was 10%. `CCC1(CC)Cc2ccccc2-c2nc(NCCCO)[nH]c(=O)c21`: the INHIBITION came out at 62.3%. Turning to `Nc1cccc(C2CN(C(=O)CN3CCOCC3)CCO2)n1` (stereo not given), the INHIBITION came out at 36%. With `CN1N=C(C(=O)N2CCCC(CCc3c(F)cccc3F)C2)CCC1=O` (stereo not given) the figure was 0.139%; with `CCCC(=O)Nc1ccc2c(c1)C1(CCOCC1)CN2CCOC`, 52.1%; with `CCn1c(Cn2cncn2)nnc1C1CCN(Cc2ccccn2)CC1`, 3.88%. With `Cc1cc(C(=O)NCc2ccc(F)cc2)c2c(C3CCCN3)noc2n1` (stereo not given) the figure was 31.7%.

On to `Cn1cc(C2CN(C(=O)Cc3coc(-c4ccccc4)n3)CCO2)cn1` (stereo not given), for which the INHIBITION turned out to be 53.9%. For the molecule `CCOCCC(=O)N1CCCN(c2ccccc2C)CC1`, the INHIBITION was 15.2%. Under `NC(=O)c1cn[nH]c1NC(=O)c1ccc2c(c1)OCO2` stands -16.4%. With `CC(C)N1CCCC1c1csc(N)n1` (stereo not given) the figure was 16.8%.
